Bioassay records deposited in PubChem BioAssay by several laboratories.
BH1578 lux ind: inducers of Vibrio cholerae quorum light production without autoinducers; V. cholerae BH1578 lux reporter, luminescence, 6 h; activation, % at 18.7 µM; 350,000 tested, 0.16% active; in the data active = activation mostly above about 9.7%, no sharp cut-off
3CLpro inhibitor: SARS-CoV 3CLpro protease inhibition | P0C6X7 | recombinant SARS-CoV 3CLpro, quenched FRET peptide cleavage | inhibition, % at 6 µM | 290,000 tested, 0.14% active | AID 1706; in the data active = inhibition above about 12%
FBA Mtb inh: Mtb fructose-bisphosphate aldolase inhibition. P9WQA3. purified M. tuberculosis FBA, fluorescence read-out. inhibition, % at 1 µM. 360,000 tested, 2.3% active. AID 588726; in the data active = inhibition above about 27%
Target sequence (P9WQA3 whole entry, looked up): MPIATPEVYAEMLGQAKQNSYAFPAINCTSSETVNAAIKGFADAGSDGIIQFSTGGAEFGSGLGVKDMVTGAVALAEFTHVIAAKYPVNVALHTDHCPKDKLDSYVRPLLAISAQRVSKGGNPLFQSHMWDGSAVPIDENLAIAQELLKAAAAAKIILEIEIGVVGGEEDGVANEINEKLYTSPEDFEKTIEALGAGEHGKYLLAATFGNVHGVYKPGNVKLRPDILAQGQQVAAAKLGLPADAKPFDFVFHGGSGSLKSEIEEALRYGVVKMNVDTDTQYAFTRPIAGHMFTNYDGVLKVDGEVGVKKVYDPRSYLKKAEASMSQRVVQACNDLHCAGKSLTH
PrPC surface inh: reduces human prion protein on the cell surface; P04156; cell surface PrPC, TR-FRET read-out; inhibition, % at 13.8 µM; 370,000 tested, 0.43% active; AID 720596; in the data active = inhibition above about 24%
GDH-TPI inh: counter-screen for M. tuberculosis FBA inhibitors: GDH-TPI coupled enzymes; GDH-TPI coupled enzyme counterscreen, NADH absorbance; inhibition, % at 4.8 µM; 360,000 tested, 1.2% active; AID 588335; in the data active = inhibition above about 30%
A number is an active result; n = inactive; x = no result shown; + = active, no number. An excerpt weighted towards active compounds, which were near 3.9% of everything screened.

SMILES | BH1578 lux ind | 3CLpro inhibitor | FBA Mtb inh | PrPC surface inh | GDH-TPI inh
COc1cccc(/C=N/NC(=O)c2cccc(N3CCCC3=O)c2)c1 | n | n | n | n | n
Cc1cccc(OC(C)C(=O)Nc2ccc3c(c2)OCCO3)c1 (stereo not drawn) | n | x | n | n | n
O=c1cccc2n1Cc1cc3ccccc3nc1-2 | n | n | + | n | 32
Cc1c(OCC(=O)N(C)C)ccc2c(-c3ccccc3)cc(=O)oc12 | n | n | n | n | n
COc1cc([C@H]2Oc3cc([C@H]4Oc5cc(O)cc(O)c5C(=O)[C@@H]4O)ccc3O[C@@H]2CO)ccc1O | n | n | n | n | 33.7
O=C(NCCOc1ccccc1)C1C(=O)Nc2ccccc2C(=O)N1C1CCCCC1 (stereo not drawn) | x | x | x | n | x
CCOC(=O)c1ccc(NC(=O)/C=C/c2cccs2)cc1 | n | n | n | n | 31.6
CCN(CC)S(=O)(=O)c1ccc(N/N=C/c2ccc(O)cc2O)nc1 | n | n | n | n | 40
C=CCn1c2ccccc2c(=O)c2cc(C#Cc3ccccn3)ccc21 | n | x | + | n | n
O=C(COn1nnc2ccc(S(=O)(=O)N3CCOCC3)cc21)Nc1c(F)c(F)c(F)c(F)c1F | n | n | n | n | n
NC(=O)CN1CCN(CCN2C(=O)c3cccc4cccc(c34)C2=O)CC1 | n | n | n | n | n
Cc1cc(OCC(=O)C(C)(C)C)c2c(-c3ccccc3)cc(=O)oc2c1 | n | n | n | n | n
COc1ccc(-c2cc3nc4n(c(=O)c3s2)CCCCC4)cc1 | n | n | + | n | n
COC(=O)c1nc(-c2ccccc2)oc1N1CCOCC1 | n | n | 146 | n | n
CN(C)c1ccc(/C=N/NC(=O)c2cccc(N3CCCC3=O)c2)cc1 | n | n | n | n | 46
COc1ccc2nc(C)c3c(c2c1)OC(C)C3 (stereo not drawn) | n | n | n | n | n
Cc1ccccc1C(=O)Nc1cccc(C(=O)N/N=C/c2ccc3c(c2)OCO3)c1 | n | n | n | n | 32.4
O=[N+]([O-])c1ccc(O)c(C=NNc2ccc(S(=O)(=O)O)cc2)c1 | n | x | n | n | 52
O=C(N/N=C/c1cccs1)c1cccc(NC(=O)c2ccccc2Cl)c1 | n | n | n | n | n
COc1ccc(-c2cc(=Nc3c(C)n(C)n(-c4ccccc4)c3=O)c3ccccc3o2)cc1 | n | n | + | n | n
COc1ccc2nc(-c3ccccc3)[nH]c(=O)c2c1 | n | x | n | n | n
CC1C(=O)NN=C1C(=O)N/N=C\c1ccc(O)cc1O (stereo not drawn) | n | n | n | n | 62
N#CC(c1ccc(O)cc1)N1CCN(C(C#N)c2ccc(O)cc2)CC1 (stereo not drawn) | n | x | n | n | 82
CCCS(=O)(=O)NC(=O)C1(C)CCCN(C(=O)c2ccc(C#N)cc2)C1 (stereo not drawn) | n | x | n | n | n
O=C(c1ccco1)N(Cc1cccc([N+](=O)[O-])c1)c1ccc(Br)cc1 | n | n | n | n | n
SMILES | BH1578 lux ind | 3CLpro inhibitor | FBA Mtb inh | PrPC surface inh | GDH-TPI inh
Cc1ccc(/C=N/NC(=O)c2cc(-c3cccnc3)nc3ccccc23)cc1 | n | n | n | n | n
CCOC(=O)/C(=N\Nc1cc(Cl)ccc1Cl)N1CCN(CC)CC1 | n | n | n | n | n
O=C(O)c1ccccc1N=Nc1ccc(O)cc1 | n | x | n | n | 35.8
COc1ccc(CCn2c(=N)c(C(=O)NC3CCCCC3)cc3c(=O)n4ccccc4nc32)cc1 | n | n | n | n | n
O=C(O)c1ccc(N/N=C/c2cc3ccccc3nc2Cl)cc1 | n | n | n | n | 37
Oc1ccc(C=NNc2ccccn2)c(O)c1 | n | x | n | n | 41
CCC12CCCN3CCC4(C(=C(C(=O)OC)C1)Nc1ccccc14)C32 (stereo not drawn) | n | n | n | n | 33
N#Cc1ccc(-c2nc3ccc(Br)cn3c2Cc2cccc(Cl)c2)cc1 | x | x | n | n | x
O=C(N/N=C/C(Cl)=C/c1ccccc1)c1ccco1 | n | n | n | n | 35
O=C(NN=Cc1ccc(N(CCCl)CCCl)cc1)c1cccnc1 | n | x | n | n | 38
CCOc1ccc2c(C)c(C(=O)O)oc2c1OCC | n | n | 156 | n | n
CCNC(=O)C1CCCN(C(=O)c2ccc(F)c(Cl)c2)CC1 (stereo not drawn) | n | x | n | n | n
O=C(Oc1ccc(N2C(=O)CCC2=O)cc1)c1ccco1 | n | n | n | n | n
CC(C)COC(=O)CNc1n[nH]c(=S)[nH]c1=O | + | n | n | n | n
N=c1c(C(=O)NC2CCCC2)cc2c(=O)n3ccccc3nc2n1CCN1CCOCC1 | n | n | 176 | n | n
COCCCNC(=O)C(C#N)c1nc2ccccc2nc1N1CCN(Cc2ccccc2)CC1 (stereo not drawn) | n | n | n | n | n
